Experimental data: PubChem BioAssay (NCATS)
Results filed as inconclusive are left out. Values without a mark were called inactive. Calls follow the shape of the dose curve; as a rule, active = well fitted cell-killing curve with a large enough effect; inconclusive = small, poorly fitted or top-dose-only effect, or effect the other way; inactive = flat fitted curve, though single readings scatter.

The compounds below were run on Tov-21-G (assay: Primary qHTS to identify gynecologic anti-cancer compounds using libraries of approved drugs and bioactive compounds (AID 1345084; also: nearly all actives have a fitted effect of over 55% in size)). Details: Gynecologic cancer cell panel viability, ATPlite luminescence, 48 h; series mostly up to 57.5 µM; activity change, negative = cytotoxicity: at the top concentration.
In short: (§1)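 Five-concentration response, 48 h; readout is ATP-driven luciferase luminescence.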
% is scaled to controls: 0 for no effect and ±100 for the full control effect.

Structure (SMILES) | activity change, negative = cytotoxicity
N#Cc1cccc(C(=O)Nc2cc(-c3ccccc3)nn2-c2ccccc2)c1 | -0.005%
O=C(Nc1ccc(C(F)(F)F)cn1)N1CCN(c2ncccc2C(F)(F)F)CC1 | -1.2%
O=C(Nc1ccccc1C(=O)NC1CCCCNC1=O)c1cc2ccccc2s1 (stereo not drawn) | 1.01%
CCCCCCOC(=O)/N=C(\N)c1ccc(NCc2nc3cc(C(=O)N(CCC(=O)OCC)c4ccccn4)ccc3n2C)cc1 | -1.08%
CC[C@H]1CN(c2nc(N)c(C(N)=O)nc2Cl)CCN1C1CCN(Cc2ccc(Cl)cc2)CC1 | 0.352%
CC(C)=CCc1cc2c(cc1O)OC[C@H]1c3ccc(O)cc3O[C@@H]21 | -0.474% [at 38.5 µM]
Cc1c(C(=O)NCc2cccnc2)nn(-c2ccc(Cl)cc2Cl)c1-c1ccc(Cl)cc1 | 7.47%
C=C1C(OC2OC(CO)C(O)C(O)C2O)CC2C(C)(C)C(O)CCC2(C)C1CC/C(C)=C\COC(=O)CC(=O)O (stereo not drawn) | -0.154% [at 25.3 µM]
C=CC1(C)CC(O)C(C(=C)C(=O)OC)C(O)C1C(=C)CO (stereo not drawn) | -6.73%
Cn1cc(-c2ccc(F)c(C(F)(F)F)c2)nc1C1CCN(c2ncnc3[nH]ncc23)CC1 | -10.1% [at 25.3 µM]
Cc1ccccc1CN1CCn2c1nc1c(c2=O)CN(Cc2ccccc2)CC1 | 7.58%
Cc1cc(-c2ncc(-c3cccnc3)cc2/C=C/c2ccccc2)cnc1-c1cccnc1 | -1.35%
Cc1cnn(-c2ccccc2)c1NC(=O)COCc1ccccc1 | 3.77%
OC(CC1c2ccccc2-c2cncn21)C1CCCCC1 (stereo not drawn) | 5.29%
Nc1nc2c(s1)CCN(Cc1ccc(Cl)cc1)CC2 | -1.39%
COc1ccc(CCN(C)CCCOc2nsc(-c3ccccc3)n2)cc1OC | 2.07%
COc1cc(O)cc(OC2OC(CO)C(O)C(O)C2O)c1 (stereo not drawn) | 3.62%
Cc1cc(C)cc(-c2cnc3cc(Cl)c(-c4cccc(O)c4)cc3c2OCCCN)c1 | 2.05%
N[C@@H]1c2cccnc2[C@H](OC(=O)N2CCC(n3c(=O)[nH]c4ncccc43)CC2)CC[C@H]1c1cccc(F)c1F | 3.37%
CNCc1cc(-c2ccccc2F)n(S(=O)(=O)c2cccnc2)c1 | 1.94%

Structure (SMILES) | activity change, negative = cytotoxicity
COc1c2c(c(C)c3c1C(=O)OC3)O[C@@]1(C)C[C@@H](OC(C)=O)[C@]34O[C@](OC)(CC[C@]3(C)[C@H]1C2)OC4(C)C | -3.1% [at 25.3 µM]
O=C(N[C@H](Cc1cscn1)C(=O)N[C@@H](CC1CCCCC1)[C@@H](O)[C@@H](O)C1CC1)c1nc2ccccc2[nH]1 | 10.4%
O=C(COc1ccc2ccccc2c1Br)Nc1cccnc1 | 5.4%
C=C(CCC1C(C)(O)CCC2C(C)(C)C(O)CCC12C)C(O)CO (stereo not drawn) | -3.43% [at 38.5 µM]
C=CCC1=C[C@]2(OC)[C@H](C)[C@@H](c3ccc4c(c3)OCO4)O[C@]2(OC)CC1=O | 9.18% [at 38.5 µM]
C[C@H]1CC[C@@]2(OC1)O[C@H]1CC3[C@@H]4CC[C@@H]5C[C@@H](O[C@@H]6O[C@H](CO)[C@@H](O[C@@H]7O[C@H](CO[C@@H]8OC[C@@H](O)[C@H](O)[C@H]8O)[C@@H](O[C@@H]8O[C@H](CO)[C@H](O)[C@H](O)[C@H]8O)[C@H](O)[C@H]7O)[C@H](O)[C@H]6O)CC[C@]5(C)C4CC[C@]3(C)[C@H]1[C@@H]2C (stereo partly drawn) | -1.12% [at 11.6 µM]
C[C@@H](NC(=O)C(=O)c1c[nH]c2ccc([N+](=O)[O-])cc12)c1ccccc1 | 26.2%
Cc1[nH]c2ccccc2c1CCNC(=O)c1cccs1 | 4.32%
C#CCCCn1cc(-c2cccc3c2N[C@H](C)CC(=O)N3)cn1 | 10.5%
O=C(NC1CCC1)c1ccc(C#Cc2cccc(F)c2)nc1 | 10.1%
O=C(O)c1cccc(-c2ccc(-c3cn(C(=O)N4CCCCC4Cc4ccccc4)nn3)cc2)c1 (stereo not drawn) | -9.99%
COC1C(OC(=O)/C=C/C=C/C=C/C=C/C(=O)O)CCC2(CO2)C1C1(C)OC1CC=C(C)C (stereo not drawn) | -4.22% [at 25.3 µM]
Cc1cc2c(cc1N1C(=O)c3cccc4c(CCCO)ccc(c34)C1=O)n(C)c(=O)n2C | -27.1% [at 25.3 µM]
O=C(NCC(=O)N1CCCC1)Nc1ccc2cnccc2c1 | 5.58%
CC(C)(C)c1ccc(C(=O)Nc2cn3cc(-n4ccnc4)ccc3n2)cc1 | -10.5%
O=S1(=O)CCN(Cc2cc(NCC3CCOCC3)c3[nH]c(-c4ccccc4)cc3c2)CC1 | 0.302%
NS(=O)(=O)c1ccc(N2N=C(c3ccccc3)CC2c2ccccc2)cc1 (stereo not drawn) | 14.5%
CCc1ccccc1OC[C@@H](O)CN[C@H]1CCCc2ccccc21 | -0.433%
C=C1/C(=C/C=C2\CCC[C@]3(C)[C@@H]([C@H](C)/C=C/[C@H](O)C4CC4)CC[C@@H]23)C[C@@H](O)C[C@@H]1O | -1.1%

These compounds were tested on Tov112D in the same assay as above. Details: Gynecologic cancer cell panel viability, ATPlite luminescence, 48 h; series mostly up to 57.5 µM; activity change, negative = cytotoxicity: at the top concentration.
In short: as §1

Structure (SMILES) | activity change, negative = cytotoxicity
N#Cc1cccc(C(=O)Nc2cc(-c3ccccc3)nn2-c2ccccc2)c1 | -0.334%
O=C(Nc1ccc(C(F)(F)F)cn1)N1CCN(c2ncccc2C(F)(F)F)CC1 | -2.41%
O=C(Nc1ccccc1C(=O)NC1CCCCNC1=O)c1cc2ccccc2s1 (stereo not drawn) | 0.719%
CCCCCCOC(=O)/N=C(\N)c1ccc(NCc2nc3cc(C(=O)N(CCC(=O)OCC)c4ccccn4)ccc3n2C)cc1 | 6.1%
CC[C@H]1CN(c2nc(N)c(C(N)=O)nc2Cl)CCN1C1CCN(Cc2ccc(Cl)cc2)CC1 | 0.956%
CC(C)=CCc1cc2c(cc1O)OC[C@H]1c3ccc(O)cc3O[C@@H]21 | -16.6% [at 38.5 µM]
Cc1c(C(=O)NCc2cccnc2)nn(-c2ccc(Cl)cc2Cl)c1-c1ccc(Cl)cc1 | -0.804%
C=C1C(OC2OC(CO)C(O)C(O)C2O)CC2C(C)(C)C(O)CCC2(C)C1CC/C(C)=C\COC(=O)CC(=O)O (stereo not drawn) | 5% [at 25.3 µM]
C=CC1(C)CC(O)C(C(=C)C(=O)OC)C(O)C1C(=C)CO (stereo not drawn) | -1.79%
Cn1cc(-c2ccc(F)c(C(F)(F)F)c2)nc1C1CCN(c2ncnc3[nH]ncc23)CC1 | 3.05% [at 25.3 µM]
Cc1ccccc1CN1CCn2c1nc1c(c2=O)CN(Cc2ccccc2)CC1 | -3.15%
Cc1cc(-c2ncc(-c3cccnc3)cc2/C=C/c2ccccc2)cnc1-c1cccnc1 | -0.222%
Cc1cnn(-c2ccccc2)c1NC(=O)COCc1ccccc1 | -4.23%
OC(CC1c2ccccc2-c2cncn21)C1CCCCC1 (stereo not drawn) | -11.9%
Nc1nc2c(s1)CCN(Cc1ccc(Cl)cc1)CC2 | 1.27%
COc1ccc(CCN(C)CCCOc2nsc(-c3ccccc3)n2)cc1OC | -7.41%
COc1cc(O)cc(OC2OC(CO)C(O)C(O)C2O)c1 (stereo not drawn) | 7.45%
Cc1cc(C)cc(-c2cnc3cc(Cl)c(-c4cccc(O)c4)cc3c2OCCCN)c1 | 0.909%
N[C@@H]1c2cccnc2[C@H](OC(=O)N2CCC(n3c(=O)[nH]c4ncccc43)CC2)CC[C@H]1c1cccc(F)c1F | 6.15%
CNCc1cc(-c2ccccc2F)n(S(=O)(=O)c2cccnc2)c1 | -0.265%

Structure (SMILES) | activity change, negative = cytotoxicity
COc1c2c(c(C)c3c1C(=O)OC3)O[C@@]1(C)C[C@@H](OC(C)=O)[C@]34O[C@](OC)(CC[C@]3(C)[C@H]1C2)OC4(C)C | 13.4% [at 25.3 µM]
O=C(N[C@H](Cc1cscn1)C(=O)N[C@@H](CC1CCCCC1)[C@@H](O)[C@@H](O)C1CC1)c1nc2ccccc2[nH]1 | -2.39%
O=C(COc1ccc2ccccc2c1Br)Nc1cccnc1 | -4.53%
C=C(CCC1C(C)(O)CCC2C(C)(C)C(O)CCC12C)C(O)CO (stereo not drawn) | -1.36% [at 38.5 µM]
C=CCC1=C[C@]2(OC)[C@H](C)[C@@H](c3ccc4c(c3)OCO4)O[C@]2(OC)CC1=O | -4.01% [at 38.5 µM]
C[C@H]1CC[C@@]2(OC1)O[C@H]1CC3[C@@H]4CC[C@@H]5C[C@@H](O[C@@H]6O[C@H](CO)[C@@H](O[C@@H]7O[C@H](CO[C@@H]8OC[C@@H](O)[C@H](O)[C@H]8O)[C@@H](O[C@@H]8O[C@H](CO)[C@H](O)[C@H](O)[C@H]8O)[C@H](O)[C@H]7O)[C@H](O)[C@H]6O)CC[C@]5(C)C4CC[C@]3(C)[C@H]1[C@@H]2C (stereo partly drawn) | 3.54% [at 11.6 µM]
C[C@@H](NC(=O)C(=O)c1c[nH]c2ccc([N+](=O)[O-])cc12)c1ccccc1 | 11.8%
Cc1[nH]c2ccccc2c1CCNC(=O)c1cccs1 | -3.86%
C#CCCCn1cc(-c2cccc3c2N[C@H](C)CC(=O)N3)cn1 | 0.311%
O=C(NC1CCC1)c1ccc(C#Cc2cccc(F)c2)nc1 | 0.678%
O=C(O)c1cccc(-c2ccc(-c3cn(C(=O)N4CCCCC4Cc4ccccc4)nn3)cc2)c1 (stereo not drawn) | -0.561%
COC1C(OC(=O)/C=C/C=C/C=C/C=C/C(=O)O)CCC2(CO2)C1C1(C)OC1CC=C(C)C (stereo not drawn) | 4.29% [at 25.3 µM]
Cc1cc2c(cc1N1C(=O)c3cccc4c(CCCO)ccc(c34)C1=O)n(C)c(=O)n2C | -33.6% [at 25.3 µM]
O=C(NCC(=O)N1CCCC1)Nc1ccc2cnccc2c1 | -2.77%
CC(C)(C)c1ccc(C(=O)Nc2cn3cc(-n4ccnc4)ccc3n2)cc1 | -7.45%
O=S1(=O)CCN(Cc2cc(NCC3CCOCC3)c3[nH]c(-c4ccccc4)cc3c2)CC1 | -0.755%
NS(=O)(=O)c1ccc(N2N=C(c3ccccc3)CC2c2ccccc2)cc1 (stereo not drawn) | 8.49%
CCc1ccccc1OC[C@@H](O)CN[C@H]1CCCc2ccccc21 | 2.16%
C=C1/C(=C/C=C2\CCC[C@]3(C)[C@@H]([C@H](C)/C=C/[C@H](O)C4CC4)CC[C@@H]23)C[C@@H](O)C[C@@H]1O | 2.19%
